Paper PMC4336329 (PLoS ONE, 2015)
Among all 310,000 compounds or so, about 14,000 (4.5%) showed an effect of 50% or more. Effects have a minus sign here. The sample holds strong results, similar compounds and a random draw of the others, so the mix is not that of the screen.

molecular target: human ether-à-go-go-related gene (hERG) potassium channel (human, UniProt Q12809); assay: primary screen, population patch clamp on CHO cells stably expressing hERG; higher = less effect of the substance
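Also: peak tail current of the secondary pulse compared with the same well before compound.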

human ether-à-go-go-related gene (hERG) potassium channel, sequence (Q12809 whole entry, looked up): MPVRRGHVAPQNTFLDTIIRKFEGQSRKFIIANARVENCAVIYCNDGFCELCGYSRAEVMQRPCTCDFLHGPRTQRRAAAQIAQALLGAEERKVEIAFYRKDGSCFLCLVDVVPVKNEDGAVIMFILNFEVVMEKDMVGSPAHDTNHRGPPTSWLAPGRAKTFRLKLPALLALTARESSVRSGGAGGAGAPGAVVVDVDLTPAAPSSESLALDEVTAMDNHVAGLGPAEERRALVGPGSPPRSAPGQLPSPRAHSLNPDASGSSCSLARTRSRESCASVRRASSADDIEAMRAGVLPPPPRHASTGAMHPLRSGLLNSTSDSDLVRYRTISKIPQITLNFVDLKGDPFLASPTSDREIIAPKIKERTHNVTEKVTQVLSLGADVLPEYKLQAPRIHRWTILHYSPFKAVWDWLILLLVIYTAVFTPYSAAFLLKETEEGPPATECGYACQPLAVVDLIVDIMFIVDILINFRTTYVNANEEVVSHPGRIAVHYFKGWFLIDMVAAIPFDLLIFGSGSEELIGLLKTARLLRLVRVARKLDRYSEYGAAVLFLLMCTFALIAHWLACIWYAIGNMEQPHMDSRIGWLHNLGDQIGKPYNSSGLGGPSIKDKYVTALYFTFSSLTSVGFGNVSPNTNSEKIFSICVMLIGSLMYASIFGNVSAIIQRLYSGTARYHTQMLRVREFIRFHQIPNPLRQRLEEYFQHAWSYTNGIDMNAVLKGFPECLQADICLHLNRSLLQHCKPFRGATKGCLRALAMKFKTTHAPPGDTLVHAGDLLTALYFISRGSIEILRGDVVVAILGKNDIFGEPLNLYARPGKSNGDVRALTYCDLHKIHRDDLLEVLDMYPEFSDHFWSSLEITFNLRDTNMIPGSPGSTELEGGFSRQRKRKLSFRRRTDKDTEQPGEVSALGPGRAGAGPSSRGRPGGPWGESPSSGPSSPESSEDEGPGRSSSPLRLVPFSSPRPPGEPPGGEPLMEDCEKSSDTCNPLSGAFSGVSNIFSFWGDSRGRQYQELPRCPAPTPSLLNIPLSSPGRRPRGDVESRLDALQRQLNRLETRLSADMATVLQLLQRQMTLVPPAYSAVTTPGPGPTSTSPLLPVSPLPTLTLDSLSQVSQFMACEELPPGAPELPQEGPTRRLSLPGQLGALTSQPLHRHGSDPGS

Point of comparison: COC(=O)c1c(C)oc2ccc(NS(=O)(=O)c3cccs3)cc12, “hERG current change (%, negative = inhibition) at 10uM” value -2.42%. Against it:
- O=C(O)c1ccc(COc2ccccc2[N+](=O)[O-])o1 — higher, 14.8%
- O=C1CCCC(O)=C1C(C#Cc1ccccc1)C1=C(O)CCCC1=O — lower, -17.9%
- CCOC(=O)c1c(C)oc2ccc(NS(=O)(=O)c3cccs3)cc12 — higher, 6.47%
- COCCOC(=O)c1c(C)oc2ccc(NS(=O)(=O)c3cccs3)cc12 — lower, -51.4%
- CCOC(=O)c1ccc(NC(=O)CCSCCc2ccccn2)cc1 — higher, 0.702%
- CC(C)C[C@H](NC(=O)[C@H](Cc1ccccc1)n1c(=O)[nH]c2ccccc2c1=O)C(=O)N1CCC[C@H]1C(=O)O — higher, 6.16%
- COCCNc1nc(-c2ccc(OC)cc2)c(-c2ccc(OC)cc2)s1 — higher, 15.3%
- CCN(CC)CCNc1nc(-c2ccc(OC(F)F)cc2)c(C)s1 — lower, -77.8%
- Br.COc1ccc(-c2nc(NC3=NCCCCC3)sc2C)cc1 — lower, -26.6%
- CCNc1nc(-c2ccc(OC(F)F)cc2)c(C)s1 — higher, 15.1%
- CCN(CC)CCNc1nc(-c2ccc(OC)cc2)c(-c2ccc(OC)cc2)s1 — lower, -52.6%
- CNc1nc(-c2ccc(OC)cc2)c(-c2ccc(OC)cc2)s1 — lower, -12.7%
- C/C(=N/NC(=O)c1ccc(Cl)cc1Cl)c1cccnc1 — higher, 16.4%
- CN1CCN(c2nc3c(c(=O)n(C)c(=O)n3C)n2Cc2cccc3ccccc23)CC1 — lower, -5.1%
- CN(CC(=O)Nc1ccc(Cl)cc1F)C1CCS(=O)(=O)C1 (stereo not drawn) — lower, -20.6%
- COc1ccc(CNC(=O)C2CC(=O)N(C3CCCC3)C2)cc1 (stereo not drawn) — lower, -8.14%
- Cc1ccc(-c2nnc(SCC#CCOC(=O)c3cccs3)o2)cc1 — higher, 14.3%
- O=C(OCC#CCSc1nnc(-c2ccncc2)o1)c1cccs1 — lower, -53.2%
- O=C(OCC#CCSc1nnc(-c2ccccc2)o1)c1cccs1 — lower, -17.7%
- COc1ccc(CN2CCNC(=O)C2CC(=O)NCc2cn[nH]c2-c2ccccc2)c(F)c1 (stereo not drawn) — higher, -1.07%
- Cc1cccc(NC(=O)c2ccccc2NC(=O)Cc2ccccc2)c1C — higher, 4.93%
- CCNC(=O)CSc1nc(-c2ccccc2)cs1 — lower, -4.81%
- CN(C)c1nc(N2CCN(c3ccccc3)CC2)c(C#N)c(=O)o1 — lower, -16.9%
- CCN1CCN(C(c2cccs2)C(C)NC(=O)Oc2ccccc2)CC1 (stereo not drawn) — lower, -38.5%
- CC(C)N(C(=O)c1ccc2nc(-c3ccccc3)c(-c3ccccc3)nc2c1)C(C)C — lower, -4.73%
- Cc1ccc(SCc2nc(-c3ccccc3)no2)cc1 — higher, 2.3%
- CCN(CC)CCOc1ccccc1OC.O=C(O)C(=O)O — lower, -11%
- CCN(CC)CCOC(=O)C(Cc1cccc2ccccc12)CC1CCCO1.O=C(O)C(=O)O (stereo not drawn) — lower, -53.8%
- O=C(NCC1CCCO1)c1cccc2ccccc12 (stereo not drawn) — higher, 21.2%
- O=C(Cc1cccc2ccccc12)NCC1CCCO1 (stereo not drawn) — lower, -5.85%
- CCN(CC)CCOC(=O)C(Cc1ccco1)Cc1cccc2ccccc12.O=C(O)C(=O)O (stereo not drawn) — lower, -76.8%
- CCN(CC)CCOC(=O)CCc1cccc2ccccc12.O=C(O)C(=O)O — lower, -42.6%
- CCOC(=O)C(C)Oc1ccc2c(C)cc(=O)oc2c1C(C)=O (stereo not drawn) — lower, -13.8%
- COCCn1c(SCC(=O)N2CCCCC2)nc2c(c1=O)SC(C)C2 (stereo not drawn) — higher, 9.29%
- O=C(C[n+]1cc(-c2ccccc2)n2c1CCC2)Nc1nc(-c2ccccc2)cs1.[Cl-] — lower, -35.1%
- O=C(C[n+]1cc(-c2ccc(Cl)cc2)n2c1CCC2)Nc1nc(-c2ccccc2)cs1.[Cl-] — higher, -0.843%
- Cc1ccc(-c2csc(NC(=O)C[n+]3cc(-c4ccc(C)cc4)n4c3CCC4)n2)cc1.[Cl-] — lower, -72.5%
- Cc1ccc(-c2c[n+](CC(=O)Nc3ccc(C)cc3C)c3n2CCC3)cc1.[Cl-] — lower, -30.8%
- Cc1ccc(-c2csc(NC(=O)C[n+]3cc(-c4ccccc4)n4c3CCC4)n2)cc1.[Cl-] — lower, -57%
- Cc1ccc(-c2c[n+](CC(=O)Nc3nc(-c4ccccc4)cs3)c3n2CCC3)cc1.[Cl-] — lower, -54.9%
- Cc1cccc(C)c1NC(=O)C[n+]1cc(-c2ccccc2)n2c1CCC2.[Cl-] — higher, 11.3%
- Cc1ccc(-c2c[n+](CC(=O)Nc3cc(=O)n(C)c(=O)n3C)c3n2CCC3)cc1.[Cl-] — higher, -0.179%
- Cc1ccccc1NC(=O)C[n+]1cc(-c2ccccc2)n2c1CCC2.[Cl-] — higher, 12.9%
- COC(=O)c1ccccc1NC(=O)c1cccc(COc2ccccc2Cl)c1 — higher, 10.6%
- O=C(c1ccc(F)cc1)N1CCN(c2ncccn2)CC1 — higher, -1.2%
- CC(=O)/C=C(\C)Nc1ccc(-c2cnc(-c3ccccc3)o2)cc1 — lower, -4.59%
- CC(=O)O[C@H]1CC[C@H]2[C@@H]3CCc4cc(O)ccc4[C@H]3CC[C@]12C — lower, -5.79%
- COc1ccc(CC(=O)N/N=C/c2ccc(C)s2)cc1 — higher, 11%
- O=C(Cc1cccc2ccccc12)Nc1ccc2c(c1)C(=O)NC2=O — higher, 9.52%
- COc1ccc(NC(=O)CS(=O)(=O)c2cn(CC(=O)N(C(C)C)C(C)C)c3ccccc23)c(OC)c1 — lower, -19.3%
- O=C(CC(c1ccccc1)c1ccccc1)NCCOCc1ccccc1 — lower, -12.6%
- Cc1ccc(CN2C(=O)CNC2=S)cc1 — higher, 9.68%
- O=C(Nc1cccc(N=Cc2cc(Br)cc(Br)c2O)c1)c1ccco1 — higher, 3.77%
- CCCc1nn(C)c(C(=O)Nc2ccc3ccccc3c2)c1Cl — higher, 8.62%
- CC1CC(C#N)N(N(C)C)C1=C(C#N)C#N (stereo not drawn) — higher, 11.3%
- CC(=O)Nc1c2c(nn1-c1cccc(Cl)c1)CS(=O)C2 (stereo not drawn) — higher, -1.6%
- CCOc1ccc(N=Cc2c(O)c3ccccc3oc2=O)cc1 — higher, 3.29%
- Cc1cccc(OCC(=O)NCc2ccccc2)c1 — higher, 13.6%
- COc1cccc(C2c3[nH]c4ccccc4c3C[C@H]3C(=O)N(CCCCCO)CC(=O)N23)c1 (stereo partly drawn) — lower, -64.9%
- COCCN1CC(=O)N2C(c3cccc(OC)c3)c3[nH]c4ccccc4c3C[C@H]2C1=O (stereo partly drawn) — lower, -38.6%
- COc1cccc(C2c3[nH]c4ccccc4c3CCN2Cc2cnn(C)c2)c1 (stereo not drawn) — lower, -69.6%
- CCn1cc(CN2CCc3c([nH]c4ccccc34)C2c2cccc(OC)c2OC)c(C)n1 (stereo not drawn) — higher, 7.99%
- COCCCN1CC(=O)N2C(c3cccc(OC)c3)c3[nH]c4ccccc4c3C[C@H]2C1=O (stereo partly drawn) — lower, -14.3%
- CCn1cc(CN2CCc3c([nH]c4ccccc34)C2c2cccc(O)c2)c(C)n1 (stereo not drawn) — lower, -18.8%
- Oc1cccc(C2c3[nH]c4ccccc4c3CCN2Cc2cnn(-c3ccccc3)c2)c1 (stereo not drawn) — lower, -35.3%
- CCn1cc(CN2CCc3c([nH]c4ccccc34)C2c2cccc(OC)c2)c(C)n1 (stereo not drawn) — lower, -57.3%
- COc1cc(C2c3[nH]c4ccccc4c3CCN2Cc2cn(C)nc2C)ccc1F (stereo not drawn) — higher, 1.02%
- CCOc1ccc(C2c3[nH]c4ccccc4c3CCN2Cc2cn(CC)nc2C)cc1 (stereo not drawn) — lower, -63.6%
- CCn1cc(CN2CCc3c([nH]c4ccccc34)C2c2ccc(F)c(OC)c2)c(C)n1 (stereo not drawn) — higher, 6.94%
- COc1cccc(C2c3[nH]c4ccccc4c3CCN2Cc2cccc(C)n2)c1 (stereo not drawn) — lower, -26.6%
- Cc1ccc(C(=O)NCCC(=O)NCc2ccco2)cc1 — higher, 9.59%
- CC1=NN(C(=O)c2nn(C)cc2Br)C(O)(C(F)(F)F)C1 (stereo not drawn) — higher, 10.3%
- Cc1cccc(C)c1NC(=O)CNC(=O)C1CCCC1 — higher, 2.19%
- O=C(NC1CCCCC1)C(c1ccc(F)cc1)N(C(=O)c1csnn1)C1CC1 (stereo not drawn) — higher, 13.2%
- COc1ccc(C(=O)CN2CCN(c3cc(C)nc4ccccc34)CC2)cc1 — lower, -68.8%
- COc1ccc2nc(C)cc(N3CC(C)OC(C)C3)c2c1 (stereo not drawn) — lower, -49.6%
- COc1ccc2nc(C)cc(N3CCC(C(N)=O)CC3)c2c1 — lower, -33.7%
- COc1ccc2nc(C)cc(N3CCOCC3)c2c1 — lower, -14.6%
- CCOC(=O)C1CCN(c2cc(C)nc3ccc(OC)cc23)CC1 — lower, -73.8%
- COc1ccc(N2CCN(CC(=O)c3ccccc3)CC2)cc1 — higher, 11%
- COc1ccc(C(=O)CN2CCN(c3ncccn3)CC2)cc1.O=C(O)C(=O)O — higher, 5.13%
- CCOC(=O)C1CCN(c2nc3cc(OC)ccc3cc2C#N)CC1 — lower, -16%
- COc1ccc2nc(C)cc(N3CCN(c4ccccc4)CC3)c2c1 — lower, -66.7%
- COc1ccc(N2CCN(c3cc(C)nc4ccc(OC)cc34)CC2)cc1 — lower, -69.1%
- COc1ccc2nc(C)cc(C(=O)O)c2c1 — higher, 0.7%
- COc1ccc(N2CCN(c3cc(C)c4ccccc4n3)CC2)cc1 — higher, 3.95%
